Data from PubChem BioAssay AID434927 (Sanford-Burnham Center for Chemical Genomics, 2010).
The source made the active and inactive calls.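 The calls were made as follows: active = inhibition above about 23% in any of six single-dose repeats (limit read from the data); inactive = the rest.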

These compounds were tested against Intestinal-type alkaline phosphatase (Homo sapiens) (UniProt P09923) (assay: suppression of intestinal alkaline phosphatase activity – biochemical, luminescence, single concentration, uHTS hits, confirmation (AID 434927;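 also: plate controls were DMSO wells with enzyme for no effect and wells lacking enzyme for full effect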)). Conditions: purified human IAP, CDP-Star luminescence, 30 min; at 8.3 µM; hits give high values.
Intestinal-type alkaline phosphatase (Homo sapiens), sequence (P09923 whole entry, looked up): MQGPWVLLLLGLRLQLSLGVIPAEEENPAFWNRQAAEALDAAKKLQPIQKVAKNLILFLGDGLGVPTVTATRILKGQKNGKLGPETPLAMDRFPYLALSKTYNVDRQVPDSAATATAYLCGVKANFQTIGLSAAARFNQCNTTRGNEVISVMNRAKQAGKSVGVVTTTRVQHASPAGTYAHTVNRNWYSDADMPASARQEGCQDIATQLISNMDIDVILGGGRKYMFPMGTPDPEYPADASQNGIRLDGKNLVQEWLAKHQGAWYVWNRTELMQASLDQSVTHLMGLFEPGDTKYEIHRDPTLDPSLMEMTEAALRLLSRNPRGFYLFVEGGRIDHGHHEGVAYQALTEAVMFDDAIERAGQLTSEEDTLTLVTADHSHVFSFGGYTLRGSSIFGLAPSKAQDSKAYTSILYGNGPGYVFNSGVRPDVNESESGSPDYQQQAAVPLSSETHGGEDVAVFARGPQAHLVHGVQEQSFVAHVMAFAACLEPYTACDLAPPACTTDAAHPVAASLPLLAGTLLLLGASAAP
Cc1[nH]n(-c2nc(-c3ccccc3F)cc(=O)[nH]2)c(=O)c1CCO was tested, and the inhibition was -39.7% (inactive). In the case of O=C(NNC(=S)NC(=O)c1ccccc1)c1cccnc1, the inhibition is reported as -320% (inactive). For O=C(N/N=C/c1cccc([N+](=O)[O-])c1)c1nc2ccccc2c(=O)[nH]1, the inhibition was 33.3% (active). With Cc1nc(Nc2nc3c(c(=O)[nH]2)CCC3)nc2ccccc12 the inhibition was -77.6% (inactive). For O=C(NN1C(=O)/C(=C/c2ccc(O)c([N+](=O)[O-])c2)SC1=S)c1ccccc1Cl, the inhibition was 38.9% (active). For Cc1ccc2c(c1)nnc1nnc(SCC(=O)O)n12, the inhibition was 33.9% (active). O=C1C2C3C=CC(C3)C2C(=O)N1c1n[nH]c(-c2cccnc2)n1 (stereo not drawn) was tested, and the inhibition was -82.5% (inactive). With N#C/C(=C(\O)c1ccco1)c1ccccn1 the inhibition was 55.3% (active). For O=C(Cc1ccc(Cl)c(Cl)c1)NNC(=S)NCC1CCCO1 (stereo not drawn), the inhibition was -97.6% (inactive). With COc1ccccc1N(C)S(=O)(=O)c1ccc(Cl)c(C(=O)NNC(=O)c2ccccc2O)c1 the inhibition was 59.4% (active). Cc1cc(Br)ccc1SCC(=O)OC/C(O)=C(\C#N)c1nc2ccccc2[nH]1 was tested, and the inhibition was -67.4% (inactive). With CC(NC(=S)NC1CCC(C(C)(C)C)CC1)c1ccccc1 (stereo not drawn) the inhibition was -111% (inactive). c1ccc(CSCCc2ccncc2)cc1 was tested, and the inhibition was -33.2% (inactive). In the case of CC(NS(=O)(=O)c1ccc(Br)cc1)C(=O)Nc1nc2ccccc2[nH]1 (stereo not drawn), the inhibition is reported as 66.7% (active). For COc1cc(/C=C(\C#N)C(=O)c2ccc(O)c(O)c2)cc(I)c1O, the inhibition was 40.4% (active). For Cc1ccc(S(=O)(=O)NCCC(=O)NNC(=O)COc2ccc(Br)cc2)cc1C, the inhibition was 41% (active). With Cc1cc(C)cc(OCC(=O)NNC(=O)c2cc(C)[nH]n2)c1 the inhibition was -94.6% (inactive). For Cc1c(C(=O)N/N=C/c2c(O)ccc3ccccc23)nnn1-c1nonc1N, the inhibition was -86.1% (inactive). For COc1cc(CN2CCC(n3nccc3NC(=O)CCCc3ccccc3)CC2)ccc1F, the inhibition was 40.7% (active). CNc1nnc(-c2cc3ccccc3oc2=O)s1 was tested, and the inhibition was 33.1% (active). In the case of Cc1nc2c3ccccc3nc(NNC(=O)CCC(=O)N3CCCC(C)C3)n2n1 (stereo not drawn), the inhibition is reported as -41.6% (inactive). COc1ccccc1CN1CCC(n2nccc2NC(=O)CCCc2ccccc2)CC1 was tested, and the inhibition was -112% (inactive). In the case of O=C(CCCCC(=O)NNC(=O)COc1ccccc1)NNC(=O)COc1ccccc1, the inhibition is reported as -88.4% (inactive). C#CCOCCOCCOCCNc1nc(N2CCN(C(=O)CCCCCCCCCCNC(=O)[C@H]([C@@H](C)CC)n3cc(CCCCN=C(N)N)nn3)CC2)nc(N2CCN(C(=O)CCCCCCCCCCNC(=O)[C@H](CO)n3cc(CCCSC)nn3)CC2)n1 was tested, and the inhibition was 38.5% (active). In the case of C/C(=N/Nc1ccccc1[N+](=O)[O-])c1ccc([N+](=O)[O-])cc1, the inhibition is reported as -233% (inactive). CC(=O)c1ccc(NC(=O)C2CCCN2S(=O)(=O)c2cccs2)cc1 (stereo not drawn) was tested, and the inhibition was -85.1% (inactive). In the case of COc1cc(/C=C2\SC(=S)N(N(C)c3ccccc3)C2=O)ccc1O, the inhibition is reported as 60.4% (active). Cc1cc(C(=O)NNC(=O)COc2c(C)cc(Br)cc2C)n[nH]1 was tested, and the inhibition was -0.057% (inactive). CC(C)(C)OC(=O)N1CCC(NC(=O)c2[nH]cnc2C(=O)Nc2ccon2)CC1 was tested, and the inhibition was 37% (active). In the case of CCOC(=O)c1c(NC(=O)Cn2cc([N+](=O)[O-])cn2)sc2c1CCC2, the inhibition is reported as -90.5% (inactive). For Cc1ccc(-c2cc(C(=O)N/N=C/c3ccccc3O)n[nH]2)o1, the inhibition was 39.3% (active). With CCn1c(C)nc2cc(C(=O)N/N=C/c3cccc(O)c3O)ccc21 the inhibition was -42.9% (inactive). In the case of CC(=O)Nc1cccc(C(=O)NNC(=O)c2n[nH]c(=O)c3ccccc23)c1, the inhibition is reported as -125% (inactive).
